Experimental data published in PubChem BioAssay (NCI).
Compounds without any hit were thinned out: in the full panel of roughly 79,000, 15% have a hit. Values without a mark were called inactive. Activity calls are given as the source filed them. Cut-off read from the data, not from the text of the source: active = growth inhibition above about 70%; inactive = the rest.

Key:
[1] = NCI Yeast Anticancer Drug Screen. Data for the rad50 strain (AID 155);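 note: 0% = growth of vehicle-only cultures of the same strain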; conditions: S. cerevisiae rad50 strain growth inhibition, active compounds read high
Procedure, shortened: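 Cells are treated with compound, grown, and their growth is then scored against vehicle-only cultures of the same repair-deficient yeast strain.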

[2] = NCI Yeast Anticancer Drug Screen. Data for the mec2-1 strain (AID 157); conditions: S. cerevisiae mec2-1 strain, active compounds read high
Procedure, shortened: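 mec2-1 yeast strain, carrying an alteration in DNA damage repair or cell cycle control, was exposed to compounds; growth inhibition was measured relative to vehicle-treated controls.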

[3] = NCI Yeast Anticancer Drug Screen. Data for the sgs1 mgt1 strain (AID 161);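 note: 0% = growth of cultures given vehicle only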; conditions: S. cerevisiae sgs1 mgt1 strain, active compounds read high
Procedure, shortened: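 Growth of a repair-deficient yeast mutant was monitored after compound treatment and expressed as inhibition relative to vehicle-treated cultures.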

[4] = NCI Yeast Anticancer Drug Screen. Data for the bub3 strain (AID 167); conditions: S. cerevisiae bub3 mutant strain, active compounds read high
Procedure, shortened: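 Part of a panel of yeast mutants defective in DNA damage repair or cell cycle regulation. Each strain is grown with compound, and inhibition is calculated relative to solvent-treated cultures.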

[5] = NCI Yeast Anticancer Drug Screen. Data for the mlh1 rad18 strain (AID 175); conditions: S. cerevisiae mlh1 rad18 strain growth inhibition, active compounds read high
Procedure, shortened: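 Growth inhibition of the yeast strain was measured after compound exposure and expressed relative to vehicle-treated controls. The strain carries defined defects in DNA damage repair.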

[6] = NCI Yeast Anticancer Drug Screen. Data for the cln2 rad14 strain (AID 165);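 note: 0% = growth equal to vehicle treated cultures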; conditions: S. cerevisiae cln2 rad14 strain, active compounds read high
Procedure, shortened: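 Yeast carrying cln2 and rad14 alterations (cell cycle control and DNA damage repair) were exposed to compounds. Growth inhibition was measured against vehicle-treated controls.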

[7] = at 5.0 µM (retest, dose inferred, filed as 0.5)
[8] = at 50.0 µM (retest, dose inferred, filed as 5.0)

Structure (SMILES): COc1ccc(-n2cc(-c3ccc(Cl)cc3)c3c(N)ncnc32)cc1
- growth inhibition [1, 7]: 20%
- growth inhibition [1, 8]: 99% (active)
- growth inhibition ([1]; at 50.0 µM): 95.6% (active)
- growth inhibition [2, 7]: 23%
- growth inhibition [2, 8]: 99% (active)
- growth inhibition ([2]; at 50.0 µM): 94.6% (active)
- growth inhibition [3, 7]: 63%
- growth inhibition [3, 8]: 99% (active)
- growth inhibition ([3]; at 50.0 µM): 98.2% (active)
- growth inhibition [4, 7]: 0%
- growth inhibition [4, 8]: 3%
- growth inhibition ([4]; at 50.0 µM): 91% (active)
- growth inhibition [5, 7]: 20%
- growth inhibition [5, 8]: 99% (active)
- growth inhibition ([5]; at 50.0 µM): 88% (active)

Structure (SMILES): O=C1c2ccccc2C(=O)c2c1ccc(O)c2O
- growth inhibition [1, 7]: 79% (active)
- growth inhibition [1, 8]: 96% (active)
- growth inhibition ([1]; at 50.0 µM): 83.3% (active)
- growth inhibition [2, 7]: 75% (active)
- growth inhibition [2, 8]: 94% (active)
- growth inhibition ([2]; at 50.0 µM): 75.8% (active)
- growth inhibition [3, 7]: 91% (active)
- growth inhibition [3, 8]: 94% (active)
- growth inhibition ([3]; at 50.0 µM): 81.5% (active)
- growth inhibition [6, 7]: 23%
- growth inhibition [6, 8]: 63%
- growth inhibition ([6]; at 50.0 µM): 65.7%
- growth inhibition [5, 7]: 90% (active)
- growth inhibition [5, 8]: 96% (active)
- growth inhibition ([5]; at 50.0 µM): 79% (active)

Structure (SMILES): COC(=O)C(=O)C(C(=O)Nc1cccc(C)c1C)C1Sc2ccccc2NC1=O (stereo not drawn)
- growth inhibition [1, 7]: 99% (active)
- growth inhibition [1, 8]: 99% (active)
- growth inhibition ([1]; at 50.0 µM): 51.1%
- growth inhibition [2, 7]: 88% (active)
- growth inhibition [2, 8]: 88% (active)
- growth inhibition ([2]; at 50.0 µM): 70.2% (active)
- growth inhibition [3, 7]: 99% (active)
- growth inhibition [3, 8]: 99% (active)
- growth inhibition ([3]; at 50.0 µM): 69.5%
- growth inhibition [4, 7]: 65%
- growth inhibition [4, 8]: 65%
- growth inhibition ([4]; at 50.0 µM): 81.7% (active)
- growth inhibition [5, 7]: 92% (active)
- growth inhibition [5, 8]: 92% (active)
- growth inhibition ([5]; at 50.0 µM): 81.5% (active)

Structure (SMILES): O=C1CC2(CCCC2)C(=O)N1c1ccc(N2C(=O)CC3(CCCC3)C2=O)cc1
- growth inhibition [1, 7]: 3%
- growth inhibition [1, 8]: -10%
- growth inhibition ([1]; at 50.0 µM): -11.8%
- growth inhibition [2, 7]: -3%
- growth inhibition [2, 8]: -12%
- growth inhibition ([2]; at 50.0 µM): 6.95%
- growth inhibition [3, 7]: -1%
- growth inhibition [3, 8]: -7%
- growth inhibition ([3]; at 50.0 µM): -22.4%
- growth inhibition [4, 7]: 0%
- growth inhibition [4, 8]: -4%
- growth inhibition ([4]; at 50.0 µM): -0.9%
- growth inhibition [5, 7]: 1%
- growth inhibition [5, 8]: -5%
- growth inhibition ([5]; at 50.0 µM): -11.7%

Structure (SMILES): CC1(C)CC(=O)C(c2ccccc2[N+](=O)[O-])=C(O)C1
- growth inhibition [1, 7]: 4%
- growth inhibition [1, 8]: 6%
- growth inhibition ([1]; at 50.0 µM): 99.6% (active)
- growth inhibition [2, 7]: 11%
- growth inhibition [2, 8]: 20%
- growth inhibition ([2]; at 50.0 µM): 99.3% (active)
- growth inhibition [6, 7]: 5%
- growth inhibition [6, 8]: 24%
- growth inhibition ([6]; at 50.0 µM): 90.3% (active)
- growth inhibition [4, 7]: -6%
- growth inhibition [4, 8]: -1%
- growth inhibition ([4]; at 50.0 µM): 98.3% (active)
- growth inhibition [5, 7]: -2%
- growth inhibition [5, 8]: 7%
- growth inhibition ([5]; at 50.0 µM): 99.2% (active)

Structure (SMILES): Cc1ccc(C(c2ccc(N(C)C)cc2)c2ccc(N(C)C)cc2)cc1
- growth inhibition [1, 7]: 97% (active)
- growth inhibition [1, 8]: 89% (active)
- growth inhibition ([1]; at 50.0 µM): 94.5% (active)
- growth inhibition [2, 7]: 99% (active)
- growth inhibition [2, 8]: 92% (active)
- growth inhibition ([2]; at 50.0 µM): 94.7% (active)
- growth inhibition [3, 7]: 99% (active)
- growth inhibition [3, 8]: 95% (active)
- growth inhibition ([3]; at 50.0 µM): 93.8% (active)
- growth inhibition [6, 7]: 78% (active)
- growth inhibition [6, 8]: 69%
- growth inhibition ([6]; at 50.0 µM): 69%
- growth inhibition [5, 7]: 98% (active)
- growth inhibition [5, 8]: 92% (active)
- growth inhibition ([5]; at 50.0 µM): 92.7% (active)

Structure (SMILES): CC(=O)Nc1cccc2c1ccc1ccc3ccccc3c12
- growth inhibition [1, 7]: 13%
- growth inhibition [1, 8]: 21%
- growth inhibition ([1]; at 50.0 µM): 77.3% (active)
- growth inhibition [2, 7]: -1%
- growth inhibition [2, 8]: 9%
- growth inhibition ([2]; at 50.0 µM): 61.2%
- growth inhibition [3, 7]: 4%
- growth inhibition [3, 8]: 20%
- growth inhibition ([3]; at 50.0 µM): 71.2% (active)
- growth inhibition [6, 7]: -12%
- growth inhibition [6, 8]: -11%
- growth inhibition ([6]; at 50.0 µM): -3.25%
- growth inhibition [5, 7]: 32%
- growth inhibition [5, 8]: 52%
- growth inhibition ([5]; at 50.0 µM): 71% (active)

Structure (SMILES): CCCCC(O)(c1ccc2nc(NC(=O)OC)[nH]c2c1)c1cccs1 (stereo not drawn)
- growth inhibition [1, 7]: -7%
- growth inhibition [1, 8]: 58%
- growth inhibition ([1]; at 50.0 µM): 7.8%
- growth inhibition [2, 7]: -4%
- growth inhibition [2, 8]: 62%
- growth inhibition ([2]; at 50.0 µM): 74.8% (active)
- growth inhibition [3, 7]: -4%
- growth inhibition [3, 8]: 69%
- growth inhibition ([3]; at 50.0 µM): 49.5%
- growth inhibition [4, 7]: -8%
- growth inhibition [4, 8]: 41%
- growth inhibition ([4]; at 50.0 µM): 35.5%
- growth inhibition [5, 7]: -5%
- growth inhibition [5, 8]: 62%
- growth inhibition ([5]; at 50.0 µM): 94.5% (active)

Structure (SMILES): O=C1c2ccccc2C(=O)c2c(Nc3cc4c5c(ccc6c7ccc8c9c(cc(Nc%10cccc%11c%10C(=O)c%10ccccc%10C%11=O)c(c3c56)c97)-c3ccccc3C8=O)C(=O)c3ccccc3-4)cccc21
- growth inhibition [1, 7]: 1%
- growth inhibition [1, 8]: 15%
- growth inhibition ([1]; at 50.0 µM): 16.9%
- growth inhibition [2, 7]: -5%
- growth inhibition [2, 8]: -3%
- growth inhibition ([2]; at 50.0 µM): 44%
- growth inhibition [6, 7]: -6%
- growth inhibition [6, 8]: 4%
- growth inhibition ([6]; at 50.0 µM): 40.8%
- growth inhibition [4, 7]: -11%
- growth inhibition [4, 8]: 6%
- growth inhibition ([4]; at 50.0 µM): 3.1%
- growth inhibition [5, 7]: -13%
- growth inhibition [5, 8]: -4%
- growth inhibition ([5]; at 50.0 µM): -4.35%

Structure (SMILES): O=C(O)/C(Cl)=C(/Cl)C(=O)Nc1cccc(Cl)c1
- growth inhibition [1, 7]: 45%
- growth inhibition [1, 8]: 98% (active)
- growth inhibition ([1]; at 50.0 µM): 90.9% (active)
- growth inhibition [2, 7]: 50%
- growth inhibition [2, 8]: 100% (active)
- growth inhibition ([2]; at 50.0 µM): 86.2% (active)
- growth inhibition [6, 7]: 32%
- growth inhibition [6, 8]: 99% (active)
- growth inhibition ([6]; at 50.0 µM): 89.1% (active)
- growth inhibition [4, 7]: 63%
- growth inhibition [4, 8]: 99% (active)
- growth inhibition ([4]; at 50.0 µM): 89.9% (active)
- growth inhibition [5, 7]: 50%
- growth inhibition [5, 8]: 99% (active)
- growth inhibition ([5]; at 50.0 µM): 92.4% (active)

Structure (SMILES): CN(C)c1ccc(C=Nc2ccc(OCCCCCCCCCCC(=O)O)cc2)cc1
- growth inhibition [1, 7]: 100% (active)
- growth inhibition [1, 8]: 100% (active)
- growth inhibition ([1]; at 50.0 µM): 82.5% (active)
- growth inhibition [2, 7]: 100% (active)
- growth inhibition [2, 8]: 99% (active)
- growth inhibition ([2]; at 50.0 µM): 59.9%
- growth inhibition [3, 7]: 77% (active)
- growth inhibition [3, 8]: 86% (active)
- growth inhibition ([3]; at 50.0 µM): 76.7% (active)
- growth inhibition [6, 7]: 77% (active)
- growth inhibition [6, 8]: 92% (active)
- growth inhibition ([6]; at 50.0 µM): 75% (active)
- growth inhibition [4, 7]: 73% (active)
- growth inhibition [4, 8]: 84% (active)
- growth inhibition ([4]; at 50.0 µM): 84.5% (active)
- growth inhibition [5, 7]: 100% (active)
- growth inhibition [5, 8]: 100% (active)
- growth inhibition ([5]; at 50.0 µM): 71.5% (active)
